Sampled rows, rich in hits. Any-hit rate of the full collection: about 1.3%.
KCNH2 WT inh: qHTS for Inhibitors of KCHN2 3.1: Wildtype qHTS. Voltage-gated inwardly rectifying potassium channel KCNH2 (Homo sapiens), Q12809. U2OS, BacMam KCNH2, thallium flux FluxOr; hits give low values. activity change, % at 1.84 µM. actives 0.37% (n = 340,000). AID 720551, 2013;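 active means maximum activity change below -70%; inconclusive means maximum activity change between -70% and -50%; inactive means maximum activity change above -50%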; further: on the % scale 0 is the no-effect control and ±100 the full control effect
Target sequence (Q12809 whole entry, looked up): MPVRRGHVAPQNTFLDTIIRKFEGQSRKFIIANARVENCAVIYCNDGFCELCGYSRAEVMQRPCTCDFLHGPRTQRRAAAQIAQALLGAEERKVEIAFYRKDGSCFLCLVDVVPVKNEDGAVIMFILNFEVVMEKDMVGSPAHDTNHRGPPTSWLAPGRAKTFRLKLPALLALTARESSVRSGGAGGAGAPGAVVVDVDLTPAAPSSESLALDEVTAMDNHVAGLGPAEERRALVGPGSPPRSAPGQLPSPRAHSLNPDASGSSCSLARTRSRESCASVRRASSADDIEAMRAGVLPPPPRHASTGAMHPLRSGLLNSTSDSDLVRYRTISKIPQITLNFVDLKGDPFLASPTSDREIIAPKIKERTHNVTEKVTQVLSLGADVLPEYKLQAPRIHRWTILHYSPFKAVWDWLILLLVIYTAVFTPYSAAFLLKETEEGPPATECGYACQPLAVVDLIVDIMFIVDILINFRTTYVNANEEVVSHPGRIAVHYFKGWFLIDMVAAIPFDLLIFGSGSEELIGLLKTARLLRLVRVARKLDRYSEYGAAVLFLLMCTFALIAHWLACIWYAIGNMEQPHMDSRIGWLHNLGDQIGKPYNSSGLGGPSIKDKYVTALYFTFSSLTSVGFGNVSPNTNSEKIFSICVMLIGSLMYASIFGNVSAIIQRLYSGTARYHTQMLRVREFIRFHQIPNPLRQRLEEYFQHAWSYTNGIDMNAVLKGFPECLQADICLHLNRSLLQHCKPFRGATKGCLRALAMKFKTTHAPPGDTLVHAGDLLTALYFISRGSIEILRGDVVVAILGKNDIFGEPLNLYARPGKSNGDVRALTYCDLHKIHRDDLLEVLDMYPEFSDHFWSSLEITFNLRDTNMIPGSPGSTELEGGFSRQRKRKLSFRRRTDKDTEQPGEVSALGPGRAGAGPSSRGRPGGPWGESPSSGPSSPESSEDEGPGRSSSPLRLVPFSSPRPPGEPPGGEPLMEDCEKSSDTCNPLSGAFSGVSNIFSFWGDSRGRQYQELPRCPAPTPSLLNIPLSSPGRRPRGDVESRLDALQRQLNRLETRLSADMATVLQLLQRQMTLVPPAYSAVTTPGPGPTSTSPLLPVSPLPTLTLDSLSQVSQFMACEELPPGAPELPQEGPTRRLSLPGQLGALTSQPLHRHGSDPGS
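U2OS cells were transduced with wild-type KCNH2 virus (2.03 x 10^8 / mL) for 4 h at room temperature, then cultured overnight at 37 C. Thallium flux was read with FluxOr dye. Rate constants were normalized to DMSO controls.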
KCNH2 3.1 block: qHTS for Inhibitors of KCHN2 3.1: Mutant qHTS; AID 720553, 2013; Potassium voltage-gated channel subfamily H member 2, brain isoform KCNH2 3.1 (human); actives 0.95% (n = 340,000); U2OS KCNH2 3.1, thallium flux FluxOr; hits give low values; activity change, % (tested at about 1.8 µM);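 active means maximum activity change below -70%; inconclusive means maximum activity change from -70% to -50%; inactive means maximum activity change above -50%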;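 further: thallium influx rate constant from kinetic fluorescence after stimulation buffer; on the % scale 0 is the no-effect control and ±100 the full control effect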
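U2OS cells transduced with KCNH2 3.1 mutant virus (1.77 x 10^8 /mL, 4 h), plated overnight at 37 C, loaded 45 min with FluxOr dye plus Red40 quencher. Thallium flux rate constant from kinetic reads after stimulation buffer, normalised to controls.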
Rango release inh: qHTS Assay for Inhibitors of RanGTP induced Rango (Ran-regulated importin-beta cargo) - Importin beta complex dissociation | Snurportin-1 (Homo sapiens) + GTP-binding nuclear protein Ran (Homo sapiens) + Importin … | Biochemical FRET Rango-importin beta, RanGTP-induced dissociation | Potency, µM (titrated, usually from 46.1 µM), for the others: at the top dose activity change, negative = inhibition | actives 0.071% (n = 340,000); further: potency means the concentration at half of the fitted maximal effect; % of control where 0% means no effect; nearly all actives have a fitted effect of over 45% in size
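Quantitative HTS using a FRET biosensor: 0.1 uM Rango, 0.25 uM importin beta, 0.6 uM Ran, 2 mM GTP, 0.2 uM RCC1 final, PBS with DTT, Tween-20 and BSA. Post-read taken 45 min after Ran addition.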
Rango complex inh: qHTS Assay for Inhibitors of Rango (Ran-regulated importin-beta cargo) - Importin beta complex formation | Importin subunit beta-1 (Homo sapiens), Q14974 | Rango CFP/YFP FRET sensor + importin beta, 45 min | Potency, µM (top dose mostly 92.2 µM), for the others: at the highest dose inhibition of complex formation | actives 0.031% (n = 340,000) | AID 540263, 2011;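 further: potency means the concentration at half of the fitted maximal effect; 0% = DMSO wells and 100% = buffer wells lacking importin beta; nearly all actives have a fitted effect of over 15% in size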
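FRET biosensor Rango (snurportin 1 IBB between N-terminal EYFP and C-terminal Cerulean), 50 nM in PBS/1 mM DTT/0.02% Tween-20/0.1% BSA, preincubated 5 min RT with compound; 0.125 microM importin beta added, 45 min RT, CFP/YFP FRET ratio read.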
Starred values were filed as active, the others as inactive. Unless noted, the call rests on the fitted dose curve.

Screening COc1ccc(CC2(CO)CCN(CC3=Cc4cc(Cl)ccc4OC3)CC2)cc1 returned KCNH2 WT inh -41, KCNH2 3.1 block -74*, Rango release inh 1% and Rango complex inh -2%.
For CCN(CC)CCN(C(=O)/C=C/c1cccs1)c1nc2ccc(C)cc2s1 the results were KCNH2 WT inh -148*, KCNH2 3.1 block -99*, Rango release inh 11% and Rango complex inh 0%.
For CCc1ccc2nc(N(CCN(C)C)C(=O)/C=C/c3cccs3)sc2c1 the results were KCNH2 WT inh -43, KCNH2 3.1 block -127*, Rango release inh -20% and Rango complex inh -1%.
Cc1ccc(Sc2ccc(CN3CCCC3)cc2[N+](=O)[O-])cc1 was read as KCNH2 WT inh 17, KCNH2 3.1 block -93*, Rango release inh 26% and Rango complex inh 5%.
`CCOC(=O)CSc1nc2sc3c(c2c(=O)n1-c1ccccc1)CCN(C)C3` gave KCNH2 WT inh -2, KCNH2 3.1 block -8, Rango release inh inconclusive and Rango complex inh inconclusive.
`Cc1ccc(-c2nn3c(C)nnc3s2)cc1N` gave KCNH2 WT inh -289*, KCNH2 3.1 block 12, Rango release inh -5% and Rango complex inh 0%.
CCOC(=O)C1(Cc2cccc(OC)c2)CCN(Cc2cc(OC)ccc2OC)CC1 was read as KCNH2 WT inh 20, KCNH2 3.1 block inconclusive, Rango release inh 17% and Rango complex inh -2%.
For Nc1nonc1-n1nnc(C(=O)N/N=C/c2ccc(OCc3ccccc3)cc2)c1CN1CCCCC1 the results were KCNH2 WT inh 6, KCNH2 3.1 block -98*, Rango release inh -8% and Rango complex inh -1%.
Screening COCCN(Cc1cc2ccc(C)cc2[nH]c1=O)S(=O)(=O)c1ccccc1 returned KCNH2 WT inh -218*, KCNH2 3.1 block 7, Rango release inh 5% and Rango complex inh 0%.
Cc1ccc(C(=O)Nc2ccccc2C(=O)O)cc1S(=O)(=O)NC1CCCCC1 was read as KCNH2 WT inh 7, KCNH2 3.1 block -71*, Rango release inh inconclusive and Rango complex inh 0%.
`O=C(COC(=O)CNC(=O)c1ccccc1Cl)Nc1ccccc1Cl` gave Rango release inh 4% and Rango complex inh -3%.
Screening Cc1ccc(CSc2ncccc2C(=O)O)cc1 returned KCNH2 WT inh -2, KCNH2 3.1 block -10, Rango release inh -2% and Rango complex inh 0%.
Screening CCOc1cccc(CN2CCCC(N3CCN(c4cccc(Cl)c4)CC3)C2)c1O (centres undefined) returned KCNH2 WT inh -36, KCNH2 3.1 block -82*, Rango release inh 14% and Rango complex inh 1%.
Cc1cc(C(=O)CCC(=O)N(C)CC(=O)Nc2c(Cl)cccc2Cl)c(C)s1 was read as KCNH2 WT inh -16, KCNH2 3.1 block 4, Rango release inh 8% and Rango complex inh 0%.
Screening CCc1ccc2nc(N(CCCN(C)C)C(=O)c3ccc(C(=O)c4ccccc4)cc3)sc2c1 returned KCNH2 WT inh 0, KCNH2 3.1 block -89*, Rango release inh -8% and Rango complex inh 1%.
Screening CC(C)c1ccc(OCc2ccc(C(=O)N3CCN(c4ccccn4)CC3)cc2)cc1 returned KCNH2 WT inh -15, KCNH2 3.1 block -72*, Rango release inh -15% and Rango complex inh -4%.
`Cc1ccccc1CNC(=O)C(=O)NCCC1CCCCN1S(=O)(=O)c1cccs1` (centres undefined) gave KCNH2 WT inh -144*, KCNH2 3.1 block -166*, Rango release inh 3% and Rango complex inh -3%.
For Fc1ccc(NC(=S)NCc2ccc3c(c2)OCO3)cc1 the results were KCNH2 WT inh 2, KCNH2 3.1 block -71*, Rango release inh -10% and Rango complex inh 0%.
Screening Cc1ccc(S(=O)(=O)Nc2cc(C(F)(F)F)ccc2N2CCOCC2)cc1C returned KCNH2 WT inh -5, KCNH2 3.1 block -92*, Rango release inh -7% and Rango complex inh -3%.
Screening COc1ccc(C(=O)Nc2ccc(Cl)cc2F)cc1S(=O)(=O)N1CCCC1 returned KCNH2 WT inh 4, KCNH2 3.1 block -15, Rango release inh 1% and Rango complex inh -1%.
